Screens: PubChem, National Center for Advancing Translational Sciences (NCATS)
A selection: hits, their analogues and other compounds. The true share with any hit is near 19%.
HT1080 IDH1KD tx: kills HT-1080 cells with IDH1 knockdown; HT-1080 IDH1 knockdown viability, ATP luminescence, 48 h; Potency, µM (doses to about 46.1 µM), inactives show at the top dose activity, negative = toxicity, usual class: cytotoxic; actives 2% (n = 360,000); AID 686971;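 further: potency means the concentration at half of the fitted maximal effect; 0% = DMSO wells and -100% = cell-free medium wells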
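Using the IDH1-knockdown HT-1080 line run in the same batch and compound series as the NT line, viability after 48 h at 37 °C was determined by CellTiter-Glo luminescence and expressed as % activity.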
HT1080NT lethal: kills 2HG-producing HT-1080-NT fibrosarcoma cells | HT-1080-NT fibrosarcoma viability, CellTiter-Glo ATP luminescence, 48 h | Potency, µM (highest dose often 46.1 µM), inactives show at the highest dose activity, negative = less viability, most hits filed as cytotoxic | actives 1.6% (n = 360,000) | AID 686970;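 further: NT is the 2HG producing partner of a matched IDH1 knockdown line; potency means the concentration at half of the fitted maximal effect; 0% = DMSO-treated cells and -100% = media-only wells without cells; nearly all actives have a fitted effect of over 55% in size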
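HT-1080-NT; 750 cells/well; 5% FBS RPMI; 48 h compound, 37 degrees C; CellTiter-Glo luminescence; curve fitting and curve-class assignment.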
ELG1 repair inh: inhibitors of ELG1-dependent DNA repair in HEK293T cells | HEK293T ELG1-luciferase reporter, luminescence, 16 h; DNA damage induced by 5-fluorouridine | actives 2.3% (n = 330,000) | Potency, µM (top dose mostly 46.1 µM), without a hit: at the top dose activity change, negative = inhibition, most hits filed as inhibitors; further: potency means the concentration at half of the fitted maximal effect; nearly all actives have a fitted effect of over 55% in size
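Overnight (16 hr) co-exposure of 2,000 cells/well to 5-fluorouridine and compound at 37 °C preceded detection. Luciferase was quantified via ONE-Glo luminescence; loss of signal denotes inhibition.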
IL1B secr inh: inhibitors of inflammasome signaling (IL-1 beta secretion); THP-1 LPS/ATP IL-1B secretion, AlphaLISA, 16 h; hits give low values; activity change, % at 57.5 µM; actives 4.7% (n = 360,000); AID 743279; in the data active means activity change below about -50%; inconclusive means mostly about -30% to -49%
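THP-1 cells pretreated 1 hr with compounds (up to 57.5 uM final), then stimulated with LPS (250 ng/mL final) plus ATP (1.25 mM final); secreted IL-1B measured by AlphaLISA after 16 hr, decreased signal indicating inhibition.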
TDP1 cell CPT: growth inhibition of DT40 Tdp1-/-;hTDP1 cells with camptothecin (screen for TDP1 inhibitors); chicken DT40 Tdp1-/-;hTDP1 cells + 20 nM CPT, ATP luminescence, 48 h; actives 12% (n = 420,000); AID 686979; Potency, µM (highest dose often 46.2 µM), for the others: at the top dose activity change, negative = growth inhibition, usual class: inhibitors; further: potency means the concentration at half of the fitted maximal effect; nearly all actives have a fitted effect of over 55% in size
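Chicken DT40 Tdp1-/- cells complemented with human TDP1, 400 cells/well, exposed to compounds plus 20 nM camptothecin for at least 48 h at 37 C; viability read as ATP content by CellTiter-Glo luminescence.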
DT40 TDP1 no CPT: qHTS for Inhibitors of human tyrosyl-DNA phosphodiesterase 1 (TDP1): qHTS in cells in absence of CPT. DT40 Tdp1-/- hTDP1 cells, no CPT, ATP luminescence, 48 h. Potency, µM (titrated, usually from 46.2 µM), without a hit: at the highest dose activity change, negative = growth inhibition, most hits filed as inhibitors. actives 15% (n = 420,000); further: potency means the concentration at half of the fitted maximal effect; nearly all actives have a fitted effect of over 55% in size
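Growth of hTDP1-complemented DT40 Tdp1-knockout cells is measured by ATP luminescence after at least 48 hr compound exposure at 37 °C, with DMSO substituting for the 20 nM CPT used in the parallel screen.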
Starred values were filed as active, the others as inactive; [ ] = remark or other dose. Unless noted, the call rests on the fitted dose curve; in most records, active means well fitted curve in the direction sought with a large enough effect; inconclusive means small, poorly fitted or top-dose-only effect, or another doubt; inactive means no such curve, though single readings can be large; an effect the other way counts as inactive or inconclusive. Unless noted, on the % scale 0 is the no-effect control and ±100 the full control effect.

What do the screens show for `CN(C(=O)COC(=O)c1cc(S(=O)(=O)N2CCOCC2)ccc1Cl)C1CCS(=O)(=O)C1` (stereo not given)?
HT1080 IDH1KD tx: -1%; HT1080NT lethal: -5%; ELG1 repair inh: -1%; IL1B secr inh: 4; TDP1 cell CPT: 19%; DT40 TDP1 no CPT: -12%

What do the screens show for `CC(C)Oc1cccc(C(=O)Nc2nnc([C@H]3C[C@H](O)[C@@H](CO)O3)s2)c1`?
HT1080 IDH1KD tx: 14%; HT1080NT lethal: 9%; IL1B secr inh: 5; TDP1 cell CPT: -7%; DT40 TDP1 no CPT: -1%

What do the screens show for `Cc1ccccc1NC(=O)c1cccc(C(F)(F)F)c1`?
HT1080 IDH1KD tx: 11%; HT1080NT lethal: 12%; ELG1 repair inh: 5%; IL1B secr inh: -3; TDP1 cell CPT: -28%; DT40 TDP1 no CPT: -23%

How did O=S(=O)(NCc1ccncc1)c1ccc(Br)s1 do in these assays?
HT1080 IDH1KD tx: -12%; HT1080NT lethal: -9%; ELG1 repair inh: inconclusive; IL1B secr inh: -9; TDP1 cell CPT: 1.8µM*; DT40 TDP1 no CPT: 2.6µM*

What do the screens show for `Cc1c(NN=C(C#N)C#N)c(=O)n(-c2ccccc2)n1C`?
HT1080 IDH1KD tx: -2%; HT1080NT lethal: 3%; ELG1 repair inh: 5.8µM*; IL1B secr inh: -61*; TDP1 cell CPT: -85%; DT40 TDP1 no CPT: inconclusive

Results for Cc1ccc(OCC(O)CN2CCc3ccccc3C2)c(C)c1 (stereo not given) ?
HT1080 IDH1KD tx: -7%; HT1080NT lethal: -10%; ELG1 repair inh: 6%; IL1B secr inh: -1; TDP1 cell CPT: 26µM*; DT40 TDP1 no CPT: inconclusive

How did CCNC(=O)C1CCCN(C(=O)Cc2ccc3ccccc3c2)CC1 (stereo not given) do in these assays?
HT1080 IDH1KD tx: 11%; HT1080NT lethal: 10%; IL1B secr inh: 37; TDP1 cell CPT: -3%; DT40 TDP1 no CPT: -14%

How did COC(=O)c1nn(-c2ccccc2)c(Cl)c1/C=N/OCc1ccc(Cl)cc1Cl do in these assays?
HT1080 IDH1KD tx: -5%; HT1080NT lethal: 9%; ELG1 repair inh: -7%; IL1B secr inh: -1; TDP1 cell CPT: 16µM*; DT40 TDP1 no CPT: 29µM*

What do the screens show for `C[C@H](CCC(=O)NCC(=O)O)C1CC[C@H]2[C@H]3C(C[C@H](O)[C@]12C)[C@@]1(C)CC[C@@H](O)C[C@H]1C[C@H]3O` (stereo not given in full)?
TDP1 cell CPT: 3%; DT40 TDP1 no CPT: 7%

How did CC1C=CCC2C(=O)N(c3cc(Cl)ccc3O)C(=O)C12 (stereo not given) do in these assays?
HT1080 IDH1KD tx: 8%; HT1080NT lethal: 3%; ELG1 repair inh: 10%; IL1B secr inh: 0; TDP1 cell CPT: -18%; DT40 TDP1 no CPT: 10%

Results for CCOC(=O)[C@H]1[C@H]2COc3ccccc3[C@@H]2N2C(=O)c3cc(Cl)ccc3NC(=O)[C@@]12C ?
HT1080 IDH1KD tx: -4%; HT1080NT lethal: -6%; ELG1 repair inh: 14%; IL1B secr inh: inconclusive; TDP1 cell CPT: inconclusive; DT40 TDP1 no CPT: inconclusive

How did O=C(N/N=C\c1c(O)ccc2ccccc12)c1ccc(Cn2cccn2)o1 do in these assays?
HT1080 IDH1KD tx: inconclusive; HT1080NT lethal: inconclusive; ELG1 repair inh: inconclusive; IL1B secr inh: 74; TDP1 cell CPT: 5.8µM*; DT40 TDP1 no CPT: 5.8µM*

How did Cc1ccc(C)c(N(C)S(=O)(=O)c2ccc3[nH]cc(C(=O)NCCN4CCOCC4)c(=O)c3c2)c1 do in these assays?
HT1080 IDH1KD tx: 1%; HT1080NT lethal: -2%; ELG1 repair inh: -29%; IL1B secr inh: -63*; TDP1 cell CPT: -24%; DT40 TDP1 no CPT: inconclusive

Results for N[C@@H](C(=O)O)c1ccc(C(=O)O)cc1 ?
TDP1 cell CPT: 8%; DT40 TDP1 no CPT: -7%

Results for Cc1ccc(-c2cc(C(=O)NCc3ccc4c(c3)OCO4)[nH]n2)c(O)c1C ?
HT1080 IDH1KD tx: 3%; HT1080NT lethal: -4%; ELG1 repair inh: -20%; IL1B secr inh: -25; TDP1 cell CPT: inconclusive; DT40 TDP1 no CPT: inconclusive

How did O=C(N/N=C\CCc1ccccc1)c1ccco1 do in these assays?
HT1080 IDH1KD tx: 10%; HT1080NT lethal: 17%; ELG1 repair inh: 8%; IL1B secr inh: -16; TDP1 cell CPT: inconclusive; DT40 TDP1 no CPT: inconclusive

What do the screens show for `COc1ccc(NC(=O)C2=C(C)Nc3ncnn3C2c2sccc2C)cc1` (stereo not given)?
TDP1 cell CPT: 0%; DT40 TDP1 no CPT: 7%

How did Cc1ccc(CN2CCc3nnc(C(C)NC(=O)c4cc(F)ccc4F)n3CC2)o1 (stereo not given) do in these assays?
TDP1 cell CPT: 12%; DT40 TDP1 no CPT: -8%

How did COc1ccccc1C(=O)N1CCOc2ccc(C(C)(O)CCn3cccn3)cc2C1 (stereo not given) do in these assays?
TDP1 cell CPT: -14%; DT40 TDP1 no CPT: -16%

What do the screens show for `O=C(Cc1cccc2ccccc12)NN=Cc1ccc2c(c1)CCC2`?
HT1080 IDH1KD tx: -1%; HT1080NT lethal: -2%; IL1B secr inh: 1; TDP1 cell CPT: inconclusive; DT40 TDP1 no CPT: 21µM*

How did CC(C)CNC(=S)NNC(=O)c1csc2c1CCC(C)C2 (stereo not given) do in these assays?
HT1080 IDH1KD tx: inconclusive; HT1080NT lethal: inconclusive; ELG1 repair inh: -11%; IL1B secr inh: inconclusive; TDP1 cell CPT: inconclusive; DT40 TDP1 no CPT: 21µM*

Results for Cc1cc(C)n(-c2cc(N3CCN(C(=O)c4cccc(F)c4)CC3)ccc2[N+](=O)[O-])n1 ?
HT1080 IDH1KD tx: 1%; HT1080NT lethal: 1%; ELG1 repair inh: 21µM*; IL1B secr inh: inconclusive; TDP1 cell CPT: -19%; DT40 TDP1 no CPT: -23%

How did CCCc1cnc2c(c1SCc1ccc(C(F)(F)F)cc1)c(=O)n(C)c(=O)n2C do in these assays?
TDP1 cell CPT: inconclusive; DT40 TDP1 no CPT: 21µM*

Results for Cc1nc2cc(NC(=O)[C@@H]3C[C@@H](Sc4ccccn4)CN3Cc3ccc(F)cc3F)ccc2s1 ?
TDP1 cell CPT: -1%[9.04 µM]; DT40 TDP1 no CPT: -9%

Results for O=C(Nc1cccc(S(=O)(=O)N2CCCCC2)c1)c1ccc(S(=O)(=O)C(F)F)cc1 ?
HT1080 IDH1KD tx: -15%; HT1080NT lethal: 0%; ELG1 repair inh: 21µM*; IL1B secr inh: -82*; TDP1 cell CPT: inconclusive; DT40 TDP1 no CPT: inconclusive

How did O=C(Cc1cccc(NC(=O)C2CCCN(C(=O)C3CCCC3)C2)c1)Nc1ccc(C(=O)N2CCOCC2)cc1 (stereo not given) do in these assays?
HT1080 IDH1KD tx: -2%; HT1080NT lethal: 2%; IL1B secr inh: -25; TDP1 cell CPT: 16µM*; DT40 TDP1 no CPT: inconclusive

What do the screens show for `COc1ccc([N+](=O)[O-])cc1Nc1c2ccccc2nc2ccccc12`?
HT1080 IDH1KD tx: 5.2µM*; HT1080NT lethal: 5.2µM*; ELG1 repair inh: -27%; IL1B secr inh: -29; TDP1 cell CPT: 2.6µM*; DT40 TDP1 no CPT: 2.6µM*

What do the screens show for `Cc1ccccc1CN1C(=O)C(O)(CC(=O)c2cccc(Br)c2)c2ccccc21` (stereo not given)?
TDP1 cell CPT: -81%; DT40 TDP1 no CPT: 5.2µM*
